PubChem BioAssay (Tox21)
Records with an inconclusive call do not appear. Calls of active or inactive are those of the source. Calls follow the shape of the dose curve; as a rule, active = well fitted cell-killing curve with a large enough effect in the repeat runs; inconclusive = weak or mixed curves, or effect the other way; inactive = flat fitted curve, though single readings scatter.

Experiment: qHTS assay to identify small molecule antagonists of the constitutive androstane receptor (CAR) signaling pathway - cell viability counter screen (AID 1224837); also: nearly all actives have a fitted effect of over 45% in size
Details: HepG2-CYP2B6-hCAR viability, CellTiter-Fluor, 23 h, co-treated with 50 nM CITCO; series mostly up to 92.4 µM; activity change, negative = cytotoxicity: at the top concentration
Description: National Center for Advancing Translational Sciences [NCATS]
NIH Chemical Genomics Center [NCGC]
U.S. Environmental Protection Agency [EPA]
National Institutes of Environmental Health Sciences [NIEHS]
National Toxicology Program [NTP]
U.S. Food and Drug Administration [FDA]
The constitutive androstane receptor (CAR) is a nuclear receptor which regulates multiple drug metabolizing enzymes (DMEs) and transporters. Activating CAR will generally increase the transcription and subsequent translation of CYP2B6 and CYP3A4. These two DMEs represent about 50% of the drug metabolizing potential in the body. When CAR is deactivated, the metabolizing potential in the body will decrease, subsequently increasing the toxicity in the body or lowering the therapeutic potential of a pro-drug. Recently, there have also been studies performed indicating CARs role in energy metabolism and cancer therapy. Therefore, inhibiting CARs activity could have a potential effect on diabetes and cancer. Identifying environmental toxins and compounds which modulate CAR, through the use of the Tox21 10K compound collection, will be an important step in determining the toxicity and potential therapeutic effects these factors will have on the human body. To differentiate true CAR antagonists from cytotoxic substances, the assay is multiplexed with a cell viability assay.
Tox21 Assay Protocol Summary:
A double-stable (hCAR and CYP2B6-2.2kb) transfected cell line, derived from human hepatoma (HepG2) cells, was utilized for the duration of the quantitative high-throughput screens. The HepG2-CYP2B6-hCAR cells were dispensed at 2500 cells/4 uL/well in 1536-well white solid bottom plates using a Multidrop Combi. After the assay plates were incubated at 37 C/5% CO2 for 4 hrs, 23 nL of compounds at 15 concentrations (from 5-48 columns) or positive control (from 1 to 4 columns) were transferred to the assay plates using a Pintool station. One uL of CITCO (final concentration = 50 nM) was added, using a Flying Reagent Dispenser, inside each well. After a 23 hr incubation period at 37 C/5% CO2, 1 uL of CellTiter-Fluor reagent was added into each well of the assay plates using a Flying Reagent Dispenser. The fluorescence intensity in the plates was then measured using a ViewLux plate reader.
% is scaled to controls: 0 for no effect and ±100 for the full control effect; potency is read from the fitted curve at half-maximal effect.

Compound | activity change, negative = cytotoxicity | Potency
O=c1[nH]c2ccc(S(=O)CCN3CCC(Cc4ccc(F)cc4)CC3)cc2o1 (stereo not given) | -4.31% (inactive) | 
CC(=O)Nc1ccccc1C | -2.5% (inactive) | 
C[Si]1(C)O[Si](C)(C)O[Si](C)(C)O1 | 0.669% (inactive) | 
CCCCCCCC/C=C\CCCCCCCC(=O)OC(CO)CO | -6.27% (inactive) | 
CC(=O)Nc1ccc(N)cc1 | -0.184% (inactive) | 
CC1(C)C2=CCCC(C)(C)[C@]23CC[C@H]1C3 | -2.51% (inactive) | 
O=[N+]([O-])c1cccc(S(=O)(=O)NCCNS(=O)(=O)c2cccc([N+](=O)[O-])c2)c1 | 1.71% [at 42.5 µM] (inactive) | 
CC(=O)OCC(=O)[C@H]1CC[C@H]2[C@@H]3CCC4=CC(=O)CC[C@]4(C)[C@H]3CC[C@]12C | 0.127% [at 42.5 µM] (inactive) | 
CC1CC(O)CC(C)(C)C1 (stereo not given) | -4.08% (inactive) | 
CC[C@H](NC(=O)c1cc(F)ccc1NS(=O)(=O)c1cccc2cccnc12)c1ccccc1 | -11.2% (inactive) | 
CCCOC(=O)c1ccc(N)cc1 | 15.9% [at 42.5 µM] (inactive) | 
CCOC(=O)c1ccccc1C | -0.954% (inactive) | 
CCC(C(=O)OCCOCCN(CC)CC)c1ccccc1 (stereo not given) | -2.5% [at 42.5 µM] (inactive) | 
CCCCCCCCCOC(C)=O | 2.79% (inactive) | 
Cc1ccc(S(=O)(=O)NC2CCCCC2)cc1 | -16.4% (inactive) | 
OCC1CC=CCC1 (stereo not given) | -0.776% (inactive) | 
CCCOC(=O)c1ccc(C(=O)OCCC)nc1 | 14% (inactive) | 
CC1CC(=O)NN=C1c1ccc(NCC(C)(C)NCC(O)COc2cc(Cl)ccc2C#N)cc1 (stereo not given) | -7.69% [at 42.5 µM] (inactive) | 
CO[C@H]1O[C@H](CO)[C@@H](O)[C@H](O)[C@H]1O | -1.89% (inactive) | 
Cc1cc2nc3ccc(=[N+](C)C)cc-3sc2cc1N |  | 10.6 µM (active)

Compound | activity change, negative = cytotoxicity | Potency
O=C(O)Cc1ccc(-c2ccccc2)cc1 | 1.57% [at 42.5 µM] (inactive) | 
O=C(CS)OCCOC(=O)CS | 3.18% (inactive) | 
C/C(=N/NC(=O)c1ccncc1)C(=O)O | 6.09% [at 42.5 µM] (inactive) | 
CCCCCCCCCCCC(=O)[O][Sn]([CH2]CCC)([CH2]CCC)[O]C(=O)CCCCCCCCCCC | 0.348% [at 42.5 µM] (inactive) | 
CCC(Cc1ccccc1)(C(=O)c1ccc(N2CCOCC2)cc1)N(C)C (stereo not given) | -20.6% (inactive) | 
Cc1cc(O)c(C(C)C)cc1Cl |  | inactive
Nc1ccc(S(=O)(=O)O)cc1 | 4.4% (inactive) | 
CCOC(=O)OCC | 4.19% (inactive) | 
CCOC(=O)/C=C/C(=O)O | 1.95% (inactive) | 
c1cc[c]([Bi]([c]2ccccc2)[c]2ccccc2)cc1 | 8.81% (inactive) | 
CCCCCCCCCCCC[N+](C)(C)CCCS(=O)(=O)[O-] | 0.554% (inactive) | 
N#C/C(=C1/SC[C@@H](c2ccc(Cl)cc2Cl)S1)n1ccnc1 | -0.122% [at 42.5 µM] (inactive) | 
CN1Cc2cc(C(=O)N3CCC(C4CCNCC4)CC3)ccc2N[C@@H](CC(=O)O)C1=O | 3.81% [at 42.5 µM] (inactive) | 
O=C(O)c1ccccc1NCCc1ccccc1 | 9.24% [at 42.5 µM] (inactive) | 
CCOC(=O)[C@@H](C)Oc1ccc(Oc2nc3ccc(Cl)cc3o2)cc1 | -16.7% (inactive) | 
CO/N=C1\CN(c2nc3c(cc2F)c(=O)c(C(=O)O)cn3C2CC2)CC1CN (stereo not given) | -21.5% [at 42.5 µM] (inactive) | 
Cc1cc(OI)c(C(C)C)cc1-c1cc(C(C)C)c(OI)cc1C | 9.8% [at 42.5 µM] (inactive) | 
C=CC(=C)CCCC(C)(C)OC(C)=O | 0.0237% (inactive) | 
CCC(C)=O | 4.54% (inactive) | 
O=Cc1c(Cl)cccc1Cl | -0.961% (inactive) | 
